Screening results as filed in PubChem.
In the library only some 5.4% were active in any assay of this set; here they are far more common.
Vaccinia mCherry: vaccinia inhibition (mCherry reporter); 0.63% of 310,000 active; Vaccinia virus mCherry reporter infection, fluorescence; Potency, µM (highest dose often 36.5 µM), without a hit: at the top dose activity change, negative = inhibition, most hits filed as inhibitors; calls by dose curve; tested in A549 cells; further: nearly all actives have a fitted effect of over 35% in size
MARV entry inh: inhibitors of Marburg virus binding or cell entry; Marburg virus pseudotyped entry inhibition, cell reporter; 1.8% of 300,000 active; Potency, µM (doses to about 37.8 µM), for inactives: top-dose activity change, negative = inhibition, hits mostly inhibitors; calls by dose curve; tested in HEK293 cells
Sm TGR block: S. mansoni TGR enzyme inhibition | AID 485364 | purified TGR, DTNB reduction, TNB absorbance 405 nm | Q962Y6 | Potency, µM (top dose mostly 114 µM), without a hit: at the top dose activity change, negative = inhibition, actives largely listed as inhibitors | 3% of 360,000 active; active means well fitted inhibition curve with a large enough effect; inconclusive means small, poorly fitted or top-dose-only effect; inactive means no such curve, though single readings can be large or run the other way; further: nearly all actives have a fitted effect of over 60% in size
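Kinetic colorimetric format: TGR-catalysed, NADPH-driven DTNB reduction monitored via TNB absorbance. Enzyme dispensed at 20 nM; compound exposure 15 min at room temperature before reaction start.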
FMDV inh: foot and mouth disease virus antiviral activity. FMDV antiviral cell-based qHTS. Potency, µM (series often up to 57.9 µM), for the others: at the top dose activity change, negative = inhibition, usual class: inhibitors. 1.2% of 410,000 active; calls by dose curve; tested in HEK293T cells; further: read-out not given here; nearly all actives have a fitted effect of over 45% in size
VACV Venus inh: inhibitors of vaccinia virus (Venus reporter); AID 720580; Vaccinia virus Venus reporter expression, fluorescence; Potency, µM (titrated, usually from 36.5 µM), for inactives: top-dose activity change, negative = inhibition, actives largely listed as inhibitors; 0.46% of 330,000 active; calls by dose curve; tested in A549 cells; further: nearly all actives have a fitted effect of over 30% in size
LASV entry inh: inhibitors of Lassa virus binding or cell entry. Lassa virus pseudotype entry inhibition, cell reporter. Potency, µM (series often up to 37.9 µM), for inactives: top-dose activity change, negative = inhibition, usual class: inhibitors. 1.2% of 300,000 active. AID 540256; calls by dose curve; tested in HEK293 cells; further: nearly all actives have a fitted effect of over 50% in size
The depositor's hits bear a star; i = inactive; u = inconclusive; x = not tested or not shown; [ ] = another dose, or the depositor's remark. On the % scale 0 is the no-effect control and ±100 the full control effect; potency means the concentration at half of the fitted maximal effect.

SMILES	Vaccinia mCherry	MARV entry inh	Sm TGR block	FMDV inh	VACV Venus inh	LASV entry inh
COc1ccc(-c2nc(SCC(=O)Nc3ccccc3)c(-c3ccc(F)cc3)[nH]2)cc1OC	-5.7%	-10.2%[46.1 µM]	4.5%	u	-1.2%	-24.4%[46.1 µM]
CC(C)NC(=O)/C(C#N)=C/c1cccc(NC(=O)c2ccccc2Cl)c1	-13.2%	u	-9.0%	14.1µM*	-9.4%	7.2%
Cc1ccc(N2C(=O)C3C4C=CC(C4)C3C2=O)cc1C (centres undefined)	x	24.8%	-4.3%	12.8%	x	15.8%
Cc1oc2c(c1C(=O)O)C(=O)c1ccccc1C2=O	u	x	-31.7%	-24.0%	u	x
CCOC(=O)c1cc2c(=O)n3ccccc3nc2n(Cc2ccco2)c1=NC(=O)c1ccc(OC)cc1OC	-1.6%	u	31.6µM*	21.3%	-7.9%	0.0%
O=S(=O)(/N=C/c1ccccc1O)c1cccs1	u	17.5%	1.1%	x	0.1%	13.5%
COc1ccc(C2c3c(oc4ccc(Cl)cc4c3=O)C(=O)N2CCCN(C)C)cc1OC (centres undefined)	i	x	4.1%	-5.2%	-8.8%	u
C/C=C/C(=O)OCC(=O)Nc1cc(OC)c([N+](=O)[O-])cc1C	5.62µM*	4.2%[46.1 µM]	59.1%	-19.1%	7.94µM*	6.0%
CCC(C)(C)n1nnnc1C(c1ccc(OC)c(OC)c1)N1CCN(c2cccc(OC)c2)CC1 (centres undefined)	x	u	u	-8.5%	-13.0%	-27.9%
CCN(c1ccccc1)c1nnc(NC(=O)Nc2cccc(Br)c2)s1	-22.1%	-36.3%[46.1 µM]	-0.3%	0.0%	-17.3%	0.2%[46.1 µM]
Cc1cc(Nc2cccc(C(F)(F)F)c2)nc2ccc(NC(=O)c3cncc(Br)c3)cc12	-17.7%[7.34 µM]	x	5.0%	31.6µM*	-15.8%[7.34 µM]	-19.1%[46.1 µM]
CCS(=O)(=O)c1ccc2oc(SCC(=O)NCCc3ccc(F)cc3)nc2c1	-16.5%	-4.6%[46.1 µM]	7.9%	u	-12.1%	-4.9%
CCOC(=O)c1c(CSC(=N)N)n(-c2ccc(Br)cc2)c2cc(Br)c(OC(C)=O)cc12	-19.1%	13µM*	-15.1%	-17.7%	-14.0%	u
Cc1ccccc1Nc1nc(N)nc(COC(=O)/C=C/c2ccco2)n1	i	x	12.6µM*	2.5%	0.7%	x
NS(=O)(=O)c1ccc(-c2ccc(C=NC3CCS(=O)(=O)C3)o2)cc1 (centres undefined)	x	13.7%	70.8µM*	7.5%	x	-13.4%
COc1cccc(C(=O)NC(=S)Nc2ccccc2N2CCOCC2)c1	i	u	1.7%	u	-11.8%	u
CCc1cc(-c2[nH]ncc2-c2ccc(OC)cc2)c(O)cc1O	u	u	-0.4%	11.2µM*	u	u
COc1ccc(CNCC(O)(c2ccccc2)c2ccc(F)cc2)cc1 (centres undefined)	i	11.2µM*	-9.4%	-4.3%	-6.5%	14.4%[46.1 µM]
Cc1ccc(Nc2cc(C)nc3nncn23)c(C)c1	-6.1%	0.5%[46.1 µM]	-7.0%	-8.9%	-11.2%	2.4%[46.1 µM]
COc1ccc(-c2nc(NC(=O)c3cc(C(C)(C)C)nn3C)sc2C)cc1	x	9.2µM*	12.1%[11.4 µM]	28.2µM*	x	u
CC[C@@]1(C(=O)OC)N[C@H](CN(C)C(=O)Nc2ccc(C(F)(F)F)cc2)[C@@H]2C(=O)N(Cc3ccccc3)C(=O)[C@@H]21	-3.5%	x	x	-16.4%	-4.6%	x
COC(=O)c1c(N2C(=O)CC(Sc3ccccc3C(=O)O)C2=O)sc2c1CCCC2 (centres undefined)	i	-1.3%[46.1 µM]	2.51µM*	-4.0%	9.3%	17.3%[46.1 µM]
O=C1[C@H]2[C@H]3[C@H](O)[C@H](O)C/C(=N\OC[C@@H](O)COCc4ccco4)[C@@H]3CC[C@H]2C(=O)N1C[C@@H]1CCCO1	x	3.6%[14.2 µM]	x	x	x	x
Cc1ccccc1NC(=O)C(=O)NCC(c1ccc2c(c1)OCO2)N1CCN(c2ccccc2)CC1 (centres undefined)	i	x	0.3%	-11.3%	-12.1%	10µM*
CCc1oc2ccccc2c1C(=O)CCN1CCCCC1	x	-22.7%	7.94µM*	-12.9%	x	u
SMILES	Vaccinia mCherry	MARV entry inh	Sm TGR block	FMDV inh	VACV Venus inh	LASV entry inh
O=c1c(OC2OC(CO)C(O)C(O)C2O)c(-c2ccc(O)c(O)c2)oc2cc(O)cc(O)c12 (centres undefined)	i	14.6µM*	-22.0%	-21.2%	0.0%	0.0%
O=C(NCCc1nc2ccccc2n1CCOc1ccc2ccccc2c1)C1CCCCC1	-25.6%	x	x	x	-12.8%	x
COc1ccc(N2CC(NC(=O)COc3cccc(C)c3)CC2=O)cc1OC (centres undefined)	-15.4%	x	-0.1%	-0.4%	-7.7%	-8.9%[46.1 µM]
CCc1ccc(CNC(=O)CSc2cc(=O)n(C)c3ccc(Cl)cc23)cc1	-5.6%	3.7%[46.1 µM]	-1.4%	12.8%	-8.1%	-24.5%[46.1 µM]
COc1ccc(CN2CCc3nnc(CCc4ccccc4)n3CC2)c(OC)c1C	-6.0%	x	x	-9.6%	-1.9%	x
O=C(CC(Sc1ccc(Br)cc1)C(=O)O)c1ccc(F)cc1 (centres undefined)	x	x	0.631µM*	-20.1%	x	x
CCCc1nc([N+](=O)[O-])c(S(=O)(=O)c2ccccc2)n1CC(C)C	u	11.6µM*	0.891µM*	u	u	u
CC(=O)Nc1ccccc1-c1nc(CNC(=O)c2ccc(C)cc2)c(C)o1	-5.1%	x	x	11.7%	-4.1%	x
O=C(CC1C(=O)NCCN1Cc1ccc(-c2ccccc2)cc1)NC1CCC1 (centres undefined)	-8.9%	x	u	-17.9%	-18.0%	x
CCOC(=O)C1=NN(C(C)=O)C2(CC(=O)N(c3cc(C)cc(C)c3)C2=O)C1 (centres undefined)	-7.7%	u	-9.6%	-9.6%	-3.9%	5.7%
CCNc1ccc(-c2nc(-c3ccco3)no2)cc1[N+](=O)[O-]	-16.5%	-7.1%[46.1 µM]	5.6%	8.4%	-5.2%	-13.1%[46.1 µM]
CN(CC(=O)Nc1ccc(Cl)c(C(F)(F)F)c1)C(=O)c1cc(-c2ccncc2)nc2ccccc12	-14.2%	u	11.9%	28.2µM*	-4.2%	-17.0%[46.1 µM]
Cc1ccc(/C=C/C(=O)c2c(C)cc(C)[nH]c2=O)cc1	x	23.1µM*	-27.0%	u	x	u
CCCN1CCC(Oc2cc(Nc3nc(Nc4cccc(F)c4C(N)=O)c4cc[nH]c4n3)c(OC)cc2Cl)CC1	x	x	x	x	x	12.5µM*
CCCN1CCc2cc(O)cc3c2C1Cc1ccc(O)c(O)c1-3 (centres undefined)	i	35.5µM*	x	-5.5%	-11.4%	x
COCCn1cnc2c(c1=O)c1nc3ccccc3nc1n2/N=C/c1cccc(OC)c1	-0.2%	u	1.0%	28.2µM*	-7.5%	u
CCOC(=O)C1CCCN(CC(=O)c2ccc(F)cc2)C1 (centres undefined)	-10.9%	17.4%	17.8µM*	16.6%	3.1%	u
N/C(=N\OC(=O)c1cccc(Cn2cc(C(F)(F)F)ccc2=O)c1)c1ccc(Cl)cc1	i[7.34 µM]	-26.1%[46.1 µM]	4.2%	u	1.4%[7.34 µM]	-18.8%
C=CCn1c(SCC(C)=O)nc2scc(-c3ccco3)c2c1=O	i	-25.5%[46.1 µM]	2.82µM*	-5.4%	3.2%	-1.4%[46.1 µM]
Cc1onc(-c2c(F)cccc2Cl)c1C(=O)Nc1cccc(S(=O)(=O)NCc2ccco2)c1	-16.6%	-11.9%[46.1 µM]	28.2µM*	7.6%	-11.0%	0.7%
COc1cccc(NC(=O)CN(C)CC(=O)c2c(C)[nH]c3ccccc23)c1	x	x	17.8µM*	u	x	x
CC1=C(C(=O)Nc2ccccc2)C(c2cccn2C)n2ncnc2N1 (centres undefined)	1.1%	x	-2.0%	u	2.3%	-6.4%[46.1 µM]
COc1cc2c(NC3CCN(C)CC3)nc(N3CCCN(C)CC3)nc2cc1OCC1CCCCN1 (centres undefined)	5.01µM*	x	x	x	15.8µM*	x
